Only some compounds are listed: those with a hit (about 3.7% of all), similar ones and a draw of the others.
TGFb SMAD3 inh: TGF-b pathway inhibition; HepG2 CAGA-GFP TGF-b/SMAD3 reporter, GFP fluorescence, 18 h; TGF-beta stimulated, 500 pg/mL final; Potency, µM (titrated, usually from 46.1 µM), actives largely listed as inhibitors; actives 1.2% (n = 410,000); AID 588855; also: nearly all actives have a fitted effect of over 65% in size
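HEPG2 CAGA-GFP, 1000 cells/well; 2 h settle, 37 C; cpd via pin tool; TGF-b 500 pg/mL final; 18 h, 37 C; GFP imaging ex488/em500-530; %Activity normalised to -TGF-b and +DMSO controls; CRC fit, curve class.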
S2 tox: reduces viability in counter-screen for ATXN expression inhibitors. Potency, µM (top dose mostly 56.7 µM), hits mostly cytotoxic. actives 0.49% (n = 400,000). AID 651635. S2 cells (HEK-293 line with an ATXN2-luciferase reporter) viability, CellTiter-Fluor protease fluorescence, 24 h; also: nearly all actives have a fitted effect of over 40% in size
GLP1R inv ag: inverse agonists of human GLP-1 receptor; P43220; HEK293 GLP-1R CRE-luciferase, luminescence, 24 h; GLP-1R form is constitutively active; Potency, µM (series often up to 38.3 µM), actives largely listed as inhibitors; actives 1.6% (n = 410,000); also: nearly all actives have a fitted effect of over 55% in size
Target sequence (P43220 whole entry, looked up): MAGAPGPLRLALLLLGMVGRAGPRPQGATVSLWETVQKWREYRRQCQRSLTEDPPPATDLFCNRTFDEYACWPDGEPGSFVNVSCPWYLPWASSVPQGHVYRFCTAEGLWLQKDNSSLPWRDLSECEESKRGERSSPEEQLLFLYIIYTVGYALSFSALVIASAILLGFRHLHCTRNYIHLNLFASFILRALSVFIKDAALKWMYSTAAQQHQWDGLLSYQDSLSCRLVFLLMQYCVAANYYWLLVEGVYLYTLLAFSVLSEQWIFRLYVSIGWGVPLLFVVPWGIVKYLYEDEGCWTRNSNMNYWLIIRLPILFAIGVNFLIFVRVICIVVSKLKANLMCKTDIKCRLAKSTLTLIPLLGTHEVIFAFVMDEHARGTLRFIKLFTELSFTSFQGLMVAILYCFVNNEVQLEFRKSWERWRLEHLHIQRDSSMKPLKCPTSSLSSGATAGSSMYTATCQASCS
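GLP-1R inverse agonism mode: basal reporter luminescence in engineered HEK293 cells measured after one day of compound exposure at 37 deg C, with a 12 min room-temperature detection step.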
GLP-1R agonist: agonists of human GLP-1 receptor; P43220; HEK293 GLP-1R CRE-luciferase, luminescence, 4-6 h; cells express a hypersensitive GLP-1R form; Potency, µM (doses to about 45.6 µM), hits mostly activators; actives 0.007% (n = 380,000)
ATXN2 expr inh: inhibitors of ATXN2 expression | Potency, µM (series often up to 57 µM), most hits filed as inhibitors | HEK-293 ATXN2-luciferase reporter, luminescence, 24 h | AID 1745845 | actives 0.72% (n = 360,000); also: nearly all actives have a fitted effect of over 55% in size
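ATXN2-luciferase reporter cells (luciferase flanked by upstream and downstream ATXN2 gene portions) were treated 24 h at 37 °C with compounds at up to 57 uM. SteadyGlo luminescence gave expression; GF-AFC fluorescence gave viability.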
HepG2 tox: HepG2 cytotoxicity, counter-screen for TGF-b inhibitors; HepG2 CAGA-GFP viability, ATP luminescence, 18 h; Potency, µM (highest dose often 46.1 µM), most hits filed as cytotoxic; actives 0.76% (n = 410,000)
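HepG2 CAGA-GFP cells (1000/well, DMEM with 1% FBS) received compound, then TGF-beta at 500 pg/mL final, and were incubated 18 hours at 37 degrees C. Viability was read by CellTiter-Glo luminescence. Media-only wells were set as complete cell-killing and DMSO as no toxicity.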
A number is an active result. Calls follow the shape of the dose curve; as a rule, active = well fitted curve in the direction sought with a large enough effect; inconclusive = small, poorly fitted or top-dose-only effect, or another doubt; inactive = no such curve, though single readings can be large; an effect the other way counts as inactive or inconclusive.

Screening Cc1cnc(C)c(-c2cc(F)cc3c2OC(CNC(=O)c2cc(Cl)ccc2F)C3)n1 (stereo not drawn) returned S2 tox inactive.
CCCC(=NCCc1c(C)[nH]c2ccccc12)C1=C(O)CC(c2ccccc2)CC1=O (stereo not drawn) was read as TGFb SMAD3 inh inconclusive, S2 tox inconclusive, GLP1R inv ag 2.51µM, GLP-1R agonist inactive, ATXN2 expr inh inactive and HepG2 tox inactive.
`COc1cccc(N2CCN(c3c4c(nc5nncn35)CCC4)CC2)c1` gave GLP1R inv ag inactive and HepG2 tox inactive.
Screening CC1CC(C)(C)NC(=S)N1CCCC(=O)Nc1ccc(Br)cc1 (stereo not drawn) returned TGFb SMAD3 inh inactive, S2 tox inactive, GLP1R inv ag 10µM, GLP-1R agonist inactive, ATXN2 expr inh inactive and HepG2 tox inactive.
c1ccc(-c2nc3cc4ccccc4cc3[nH]2)nc1 was read as TGFb SMAD3 inh inactive, S2 tox inactive, GLP1R inv ag inconclusive, GLP-1R agonist inactive, ATXN2 expr inh inactive and HepG2 tox 8.9µM.
Screening CCOc1ccc(NC(=O)c2ccc(NC(=S)NC3CCCCC3)cc2)cc1 returned TGFb SMAD3 inh inconclusive, S2 tox inconclusive, GLP1R inv ag inconclusive, GLP-1R agonist inactive, ATXN2 expr inh inactive and HepG2 tox 17.8µM.
CC1CCCC(n2c(=S)[nH]c3ccccc3c2=O)C1C (stereo not drawn) was read as TGFb SMAD3 inh 14.1µM, S2 tox inconclusive, GLP1R inv ag inconclusive, GLP-1R agonist inactive, ATXN2 expr inh inactive and HepG2 tox inactive.
CCC1CCCCN1CCCNC(=O)c1ccc2c(c1)N(Cc1cccc(Cl)c1)C(=O)c1ccccc1S2(=O)=O (stereo not drawn) was read as TGFb SMAD3 inh 10µM, GLP1R inv ag inconclusive and HepG2 tox inactive.
For COc1ccc(-c2nc3cc(C(C)C)ccc3o2)cc1NC(=O)COc1ccc(C)cc1C the results were TGFb SMAD3 inh inactive, S2 tox inactive, GLP1R inv ag inactive, ATXN2 expr inh inactive and HepG2 tox inactive.
Screening CCCCCN1C(C(=O)c2ccccc2)=C(NC(=O)c2ccc(OC)cc2)c2ccccc2S1(=O)=O returned TGFb SMAD3 inh inactive, S2 tox inactive, GLP1R inv ag inactive, ATXN2 expr inh inactive and HepG2 tox inactive.
`Cc1cccc(/C=N/Nc2cc(N3CCOCC3)nc(N3CCOCC3)n2)c1` gave TGFb SMAD3 inh inactive, S2 tox inactive, GLP1R inv ag inconclusive, GLP-1R agonist inactive, ATXN2 expr inh inactive and HepG2 tox inactive.
Clc1cccc(-n2ncc3c(NCCCN4CCOCC4)ncnc32)c1 was read as TGFb SMAD3 inh inactive, S2 tox inactive, GLP1R inv ag inconclusive, ATXN2 expr inh inactive and HepG2 tox inactive.
For CCC(=O)Nc1cc2c(cc1Cl)-c1ccccc1C2 the results were TGFb SMAD3 inh inactive, S2 tox inactive, GLP1R inv ag inactive, GLP-1R agonist inactive, ATXN2 expr inh inactive and HepG2 tox 13µM.
For CCc1ccc(NC(=O)COC(=O)c2ccccc2OCC(=O)N(C)C)cc1 the results were TGFb SMAD3 inh inactive and HepG2 tox inactive.
For CCOC(=O)c1ccc(Nc2nc(-c3cccnc3)nc3ccccc23)cc1 the results were TGFb SMAD3 inh inactive, S2 tox inconclusive, GLP1R inv ag 8.9µM, GLP-1R agonist inactive, ATXN2 expr inh inconclusive and HepG2 tox inactive.
For COc1ccc(OC)c(S(=O)(=O)Nc2ccc(-c3ccc4nncn4n3)cc2)c1 the results were TGFb SMAD3 inh inactive, S2 tox inactive, GLP1R inv ag inactive, GLP-1R agonist inconclusive, ATXN2 expr inh inactive and HepG2 tox 7.9µM.
`COc1cc(/C=N/OCC(=O)NC23CC4CC(CC(C4)C2)C3)ccc1OCc1ccccc1` gave TGFb SMAD3 inh 20µM, S2 tox inactive, GLP1R inv ag inconclusive, GLP-1R agonist inactive, ATXN2 expr inh inactive and HepG2 tox inactive.
Screening NC(c1csc(NC(=O)Nc2cccc(Cl)c2)n1)C1CCCCC1 (stereo not drawn) returned TGFb SMAD3 inh inconclusive, S2 tox 28µM, GLP1R inv ag inconclusive, GLP-1R agonist inactive, ATXN2 expr inh inconclusive and HepG2 tox inactive.
`O=S(=O)(c1ccc(F)cc1)c1snnc1-c1ccccc1` gave TGFb SMAD3 inh inconclusive, S2 tox inconclusive, GLP1R inv ag inconclusive, GLP-1R agonist inactive, ATXN2 expr inh 14µM and HepG2 tox inactive.
CCCCSc1ccc2nc(-c3ccc(C#N)cc3)cn2c1 was read as TGFb SMAD3 inh inactive, S2 tox inactive, GLP1R inv ag inconclusive, GLP-1R agonist inactive, ATXN2 expr inh inactive and HepG2 tox inactive.
CCc1ccc(N(C(=O)c2ccoc2C)C(C(=O)NC2CCCC2)c2ccc(OC)cc2)cc1 (stereo not drawn) was read as TGFb SMAD3 inh inactive, S2 tox inactive, GLP1R inv ag 10µM, GLP-1R agonist inactive, ATXN2 expr inh inactive and HepG2 tox inactive.
`CCOC(=O)C[n+]1ccc2c([nH]c3ccccc32)c1C` gave TGFb SMAD3 inh inactive, GLP1R inv ag inactive, GLP-1R agonist inactive, ATXN2 expr inh inactive and HepG2 tox inactive.
O=C(/C(=C(\O)c1ccccc1)c1nc2ccccc2[nH]1)c1ccccc1 was read as TGFb SMAD3 inh inactive, S2 tox inactive, GLP1R inv ag 10µM, GLP-1R agonist inactive, ATXN2 expr inh inactive and HepG2 tox inactive.
Screening Cc1ccc(-c2[nH]ncc2CNCc2ccccc2)cc1 returned TGFb SMAD3 inh inactive and HepG2 tox inactive.
Oc1c(C(Nc2ccccn2)c2cccnc2)cc(Cl)c2cccnc12 (stereo not drawn) was read as TGFb SMAD3 inh inactive, S2 tox inactive, GLP1R inv ag inconclusive, GLP-1R agonist inactive, ATXN2 expr inh 22.4µM and HepG2 tox inactive.
`Cc1cc(Cl)ccc1NNC(=O)CCc1ccccc1` gave TGFb SMAD3 inh inactive, S2 tox inactive, GLP1R inv ag 4.5µM, GLP-1R agonist inactive, ATXN2 expr inh inactive and HepG2 tox inactive.
O=C(N/N=C/c1c[nH]c2ccc(Br)cc12)c1ccn(Cc2ccc(Cl)cc2Cl)n1 was read as TGFb SMAD3 inh inconclusive, S2 tox inactive, GLP1R inv ag 11µM, GLP-1R agonist inactive, ATXN2 expr inh inactive and HepG2 tox inactive.
CCOC(=O)CN(C)Cc1cn[nH]c1-c1ccc2cc(OC)ccc2c1 was read as TGFb SMAD3 inh inactive, S2 tox inactive, GLP1R inv ag inactive, GLP-1R agonist inactive, ATXN2 expr inh inactive and HepG2 tox inactive.
Cc1cccc(NC(=O)CCc2c(C)nc3c(c(C)nn3C(C)(C)C)c2C)c1C was read as TGFb SMAD3 inh inactive, S2 tox inactive, GLP1R inv ag inactive, GLP-1R agonist inactive, ATXN2 expr inh inactive and HepG2 tox inactive.

Screens (PubChem)
